Rab9 prom act = activators of Rab9 promoter | Huh7 Rab9 promoter-luciferase reporter, luminescence, 24 h | Potency, µM (series often up to 9.22 µM), inactives show at the highest dose activation, negative = inhibition, usual class: activators | actives 2.8% (n = 320,000) | AID 485297; further: % of control where 0% means no effect; nearly all actives have a fitted effect of over 60% in size
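Measured in stably transfected Huh7 cells bearing a Rab9 promoter–luciferase construct: 24 h compound treatment at 37 °C, followed by luminescence detection.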
SMN2 splice up = increases expression of the SMN2 splice variant | HEK293 SMN2-luciferase splicing reporter, luminescence, 30-36 h | Potency, µM (doses to about 46.1 µM), for the others: top-dose activity change, positive = activation, most hits filed as activators | actives 2.8% (n = 210,000) | AID 1458; further: % of control where 0% means no effect; nearly all actives have a fitted effect of over 55% in size
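qHTS luciferase splicing reporter: luminescence rises when SMN2 exon 7 is included in transfected HEK293 cells. Compound exposure lasted 30-36 h at 37C, with 4.5 mM final sodium butyrate as control, followed by a ONE-Glo read.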
ELG1 repair inh = inhibitors of ELG1-dependent DNA repair in HEK293T cells. AID 504467. Potency, µM (highest dose often 46.1 µM), for the others: top-dose activity change, negative = inhibition, most hits filed as inhibitors. actives 2.3% (n = 330,000). HEK293T ELG1-luciferase reporter, luminescence, 16 h; DNA damage induced by 5-fluorouridine; further: on the % scale 0 is the no-effect control and ±100 the full control effect; nearly all actives have a fitted effect of over 55% in size
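5-Fluorouridine DNA damage + compound/DMSO, 2,000 cells/well, 16 h, 37 °C/5% CO2. ONE-Glo, 30 min RT, luminescence. Readout = decrease in reporter signal.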
NPC1 prom act = NPC1 promoter activation; Huh7 NPC1 promoter luciferase reporter, 24 h; Potency, µM (highest dose often 9.22 µM), for inactives: at the highest dose activation, most hits filed as activators; actives 2.4% (n = 320,000); AID 485313; further: % of control where 0% means no effect; nearly all actives have a fitted effect of over 60% in size
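Huh7 reporter cells (NPC1 promoter driving luciferase) are dosed with compound for 24 h at 37 °C, 5% CO2; luciferase detection reagent is then added and luminescence measured after 10 min at ambient temperature.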
ELG1 genotox = genotoxicity induction in ELG1-luciferase HEK293T cells; Potency, µM (titrated, usually from 46 µM), for the others: at the top dose activity change, positive = activation, hits mostly activators; actives 1.3% (n = 330,000); HEK293T ELG1-luciferase reporter, luminescence, 16 h; further: % of control where 0% means no effect; nearly all actives have a fitted effect of over 60% in size
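Reporter readout depends on ELG1 protein level, which increases with genetic stress. After 16 hr compound exposure at 37 °C, luciferase activity was quantified using ONE-Glo.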
FLuc modulator = firefly luciferase modulation, counter-screen for miR-21 project | P08659 | purified FLuc, Km substrates, luminescence inhibition | Potency, µM (top dose mostly 57.5 µM), without a hit: at the top dose activity change, negative = inhibition, actives largely listed as inhibitors | actives 6.9% (n = 360,000);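 further: plate controls were vehicle for no effect and reference inhibitor for full effect; nearly all actives have a fitted effect of over 55% in size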
Target sequence (P08659 whole entry, looked up): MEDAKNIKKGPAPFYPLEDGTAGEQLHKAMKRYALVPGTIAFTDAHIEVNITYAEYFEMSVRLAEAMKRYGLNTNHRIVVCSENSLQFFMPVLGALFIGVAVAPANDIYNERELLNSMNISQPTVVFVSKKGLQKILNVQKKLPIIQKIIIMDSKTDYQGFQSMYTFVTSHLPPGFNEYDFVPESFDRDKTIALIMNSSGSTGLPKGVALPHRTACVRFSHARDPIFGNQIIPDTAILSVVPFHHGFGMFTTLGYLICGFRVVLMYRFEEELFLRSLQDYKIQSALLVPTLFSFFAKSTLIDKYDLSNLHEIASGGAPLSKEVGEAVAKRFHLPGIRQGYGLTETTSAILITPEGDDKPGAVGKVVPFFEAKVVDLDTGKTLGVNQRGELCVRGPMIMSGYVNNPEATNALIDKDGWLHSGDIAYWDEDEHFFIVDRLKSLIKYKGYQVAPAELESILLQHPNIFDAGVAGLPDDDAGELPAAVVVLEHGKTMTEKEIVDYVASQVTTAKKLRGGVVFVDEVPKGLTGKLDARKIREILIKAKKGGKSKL
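Biochemical qHTS of compounds, final roughly 60 µM downward over six points, against 10 nM purified firefly luciferase using Km concentrations of substrates (10 uM D-luciferin, 10 uM ATP) in Tris acetate pH 7.5 buffer; luminescence output.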
Starred values were filed as active, the others as inactive; u = inconclusive; x = no result given; [ ] = dose if it differs, or a comment. In the library only some 9.4% were active in any assay of this set; here they are far more common. The call rests on the fitted dose curve; in most records, active means well fitted curve in the direction sought with a large enough effect; inconclusive means small, poorly fitted or top-dose-only effect, or another doubt; inactive means no such curve, though single readings can be large; an effect the other way counts as inactive or inconclusive. Potency means the concentration at half of the fitted maximal effect.

SMILES | Rab9 prom act | SMN2 splice up | ELG1 repair inh | NPC1 prom act | ELG1 genotox | FLuc modulator
C[C@@H]1NCC[C@H](CC(=O)O)[C@H]1CC(=O)O | x | -6%[9.22 µM] | x | x | x | x
C=CCn1c(/N=C/c2ccc3c(c2)OCO3)nc2ccccc21 | -2% | 10% | -8% | 0% | 1% | 6.7µM*
O=C(CCNS(=O)(=O)c1cccc2nsnc12)Nc1ccc2c(c1)OCCO2 | -2% | 5% | 17% | 1% | 7% | u
O=C(NCCc1ccccc1F)c1cccc2cccnc12 | 1.8µM* | x | u | 3.2µM* | u | 17µM*
COc1ccc(C(=O)NCC(=O)OCC(=O)Nc2cc([N+](=O)[O-])ccc2F)cc1 | 1% | -1% | u | -2% | 12% | 24µM*
Cc1cc(/C=c2/sc3nc4ccccc4n3c2=O)c(C)n1-c1ccccn1 | -28% | -84% | u | -32% | -3% | 0.13µM*
COc1cc(C(=O)Nc2ccc3oc(-c4cccnc4)nc3c2)cc(OC)c1OC | -2% | -44% | 23µM* | -2% | -7% | 3%
COCc1nnc(NC(=O)c2ccc(S(=O)(=O)N3CCCc4ccccc43)cc2)o1 | -2% | -33% | 16µM* | -10% | -7% | u
COc1cc(NC(=O)c2cccs2)c(C(=O)OCC(=O)c2cc(C)n(-c3ccccc3)c2C)cc1OC | -20% | 13% | u | -17% | -7% | 5.4µM*
O=C(Nc1ccc2c(c1)OCO2)N1CCN(Cc2ccco2)CC1 | 0.79µM* | x | u | u | u | 0.95µM*
O=C(O)CCC(=O)OCc1c(-c2ccccc2)ncc2ccccc12 | 0% | x | 17% | 1% | 0% | -12%
Cc1cccc(-n2c(SCC(=O)Nc3ccccc3C)nc3c(oc4ccccc43)c2=O)c1 | x | -1% | x | x | x | -2%
COc1cccc(CNc2ccc3c(c2)ncn3C(C)C)c1OC | 4µM* | u | u | 4µM* | 14% | 17µM*
CC(C)Sc1nc2ccsc2c(=O)[nH]1 | -4% | 12% | 10% | 1% | 3% | -17%
COc1ccc2c(c1OC)C(=O)N1c3ccccc3COC21 (centres undefined) | 1.8µM* | 14µM* | u | 3.5µM* | u | 3.4µM*
O=C(O)c1ccccc1SCc1csc(-c2ccccc2)n1 | u | x | u | 24% | u | u
O=C(COc1ccccc1Br)Nc1ccccc1C(F)(F)F | -3% | -10% | -3% | 4% | 7% | u
CCC(=O)Nc1nnc(-c2ccncc2)s1 | 19% | 3% | -1% | 2% | 2% | 1%
O=C(c1c2c(nc3ccccc13)C(=O)N(C1CCCCC1)C2)N1CCN(c2ccc(F)cc2)CC1 | x | x | x | x | x | -1%
CCN(CC)S(=O)(=O)c1cccc(NC(=O)c2ccc(-n3nc(C)cc3C)cc2)c1 | -14% | -86% | 15µM* | -4% | -8% | -2%
COc1ccccc1CNC(=O)C(=O)NCC(c1cccs1)S(=O)(=O)c1ccc(F)cc1 (centres undefined) | x | x | x | x | x | 2%
CCOc1ccc(NC(=O)C(=O)NCCc2csc(-c3ccc(F)cc3)n2)cc1 | x | x | x | x | x | 0%
CCOc1cc(/C=C/c2ccc3cccc([N+](=O)[O-])c3n2)cc(Cl)c1O | 1% | -15% | 8.2µM* | -6% | 1% | -13%
Cc1ccc(NC(=O)C(Cc2ccccc2)N2C(=O)C3C4CCC(C4)C3C2=O)cc1Cl (centres undefined) | 0% | -9% | 18µM* | -6% | -9% | -4%
Cc1cc(C)cc(NC(=O)Nc2ccc(NC(=O)c3ccccc3O)cc2)c1 | -4% | x | 1% | 4% | 6% | -4%
SMILES | Rab9 prom act | SMN2 splice up | ELG1 repair inh | NPC1 prom act | ELG1 genotox | FLuc modulator
COc1cc(/C=C2/SC(=S)N(Cc3ccccc3)C2=O)ccc1O | -2% | x | u | 3% | u | 27µM*
COc1ccc(CNC(=O)COC(=O)CC2CC3CCC2C3)cc1OC (centres undefined) | -2% | -8% | 6% | -3% | 0% | 2%
CCN(c1ccccc1)S(=O)(=O)c1nnc(NC(=O)COc2cccc(C)c2)s1 | x | x | x | x | x | -19%
CCOC(=O)C1=C(N)Oc2ccc(Br)cc2C1C(C#N)C(=O)OCC (centres undefined) | x | -30% | x | x | x | x
Cc1nc(N2CCCC2)ncc1C(=O)Nc1ccccc1 | x | x | x | x | x | -8%
Nc1ccc(Br)cc1-c1nc2ccccc2[nH]c1=O | 29% | 26% | 5% | 6% | -1% | -2%
Cc1ccc(NC(=S)NNC(=O)c2cccc([N+](=O)[O-])c2)cc1Cl | -2% | x | u | 1% | -6% | 19µM*
CN(C)/C=N/c1ncnc2c1cnn2-c1ccc(C(F)(F)F)cn1 | u | 14µM* | u | 2.5µM* | u | 11µM*
N/C(Cc1ccc(Cl)cc1Cl)=N\OC(=O)Cc1ccccc1 | -3% | 8% | 19% | -1% | 0% | 15µM*
CC(=O)c1cccc(NC(=O)NC2CCCCC2)c1 | -5% | 13% | 17% | 3% | 1% | u
CCc1ccccc1NC(=O)c1ccc2nc(C(C)C)oc2c1 | x | x | x | x | x | -2%
COC(=O)[C@@]1(Cc2ccccc2)[C@H]2c3cc(C(=O)N4CCCC4)n(Cc4ccccn4)c3C[C@H]2CN1C(=O)c1ccccc1 | x | -19% | x | x | x | x
Cc1nc2cc(NC(=O)NCc3ccco3)ccc2n1C | u | u | u | 27% | 15µM* | u
C=CCN=C1S/C(=C\c2ccc(N(C)C)cc2)C(=O)N1CC=C | u | x | 4% | 18% | 6% | 21µM*
Cc1[nH]c2ccc(-c3nnc(SCC(=O)c4ccc(F)cc4)o3)cc2c1C | -4% | -21% | u | -5% | 0% | 2%
CCOC(=O)N1N=C(CC)CC1(O)C(F)(F)F (centres undefined) | 1% | 3% | 10% | -5% | 1% | 11%
Cc1cc(N2CCOCC2)nc2ccc(NC(=O)CCC(=O)N3CCC(C)CC3)cc12 | 4.5µM* | x | u | u | 7% | 12µM*
Cc1ccc(-c2nnc(N3CCN(c4ccccn4)CC3)c3ccccc23)cc1 | 1% | -35% | 16µM* | -2% | -39% | -7%
Cc1ccc(/C(N)=N/OC(=O)c2ccc3ccccc3c2)cc1 | u | x | u | u | u | 6.7µM*
O=C(O)c1ccc(Nc2nc(-c3cccnc3)cs2)cc1O | 4% | x | 10% | 4% | 3% | 12µM*
Cc1cc(C(=O)COC(=O)Cc2n[nH]c(=O)c3ccccc23)c(C)n1-c1cccc(C(F)(F)F)c1 | -2% | -69% | 23µM* | -1% | 2% | 6%
CCCCn1cc(S(=O)(=O)c2ccc(C)c(C)c2)c(=O)c2cc(F)c(N(CC)CC)cc21 | x | x | x | x | x | -10%
Cc1nn2cc(-c3ncc(C(F)(F)F)cc3Cl)cnc2c1Br | 0.32µM* | x | u | 0.4µM* | u | 1.5µM*

Screening results from PubChem BioAssay.
